Measurements as given in PubChem BioAssay AID1159580 (chemical genetic matrix, 2015).
Hit rate of the full screen: of about 5,500 compounds, about 2,000 (36%) were called active. Another 18% or so got no clear call; they are omitted. Cut-off read from the data, not from the text of the source: active = normalized growth mostly below about 0.91 (no sharp cut-off); inconclusive = no clear call, values can overlap the other calls; inactive = mostly above about 0.92. Some of the results follow.

Assay: chemical genetic growth profiling, strain panel (AID 1159580);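 note: tested at 20 µM; growth read once vehicle control cultures reached saturation at 30 °C; 1 = growth at the plate median or of vehicle wells; lower values mean less growth of the strain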
Conditions: S. cerevisiae deletion strains, growth OD
[1] = locus YAL040C, strain CLN3, hits give low values
[2] = locus YCL061C, strain MRC1 (second series), hits give low values
[3] = locus YDR363W, strain ESC2, hits give low values
[4] = locus YER002W, strain NOP16, hits give low values
[5] = locus YNL175C, strain NOP13, hits give low values
[6] = locus YNL197C, strain WHI3, hits give low values
[7] = locus YNL224C, strain SQS1, hits give low values
[8] = locus YNL322C, strain KRE1, hits give low values
[9] = locus YOR083W, strain WHI5 (second series), hits give low values
[10] = locus YPL055C, strain LGE1, hits give low values
[11] = locus YPL241C, strain CIN2, hits give low values

Measured: normalized growth

O[Si](CCCN1CCCCC1)(c1ccc(F)cc1)C1CCCCC1 (configuration not stated)
inactive: [1] 0.964 | [2] 0.986 | [3] 0.988 | [4] 1.04 | locus YGR229C, strain SMI1, hits give low values 0.972 | locus YJR075W, strain HOC1, hits give low values 1.02 | locus YMR263W, strain SAP30, hits give low values 1 | [5] 0.995 | [6] 1.01 | [7] 1.01 | [8] 0.982 | [9] 1.08 | [10] 0.981 | [11] 0.994

CC1=CC(=O)C(CCOCCC2=CC(=O)C(C)=CC2=O)=CC1=O
inactive: locus YAR019C, strain CDC15, hits give low values 0.981 | locus YBL105C, strain PKC1, hits give low values 0.99 | locus YBR135W, strain CKS1, hits give low values 0.985 | locus YBR136W, strain MEC1, hits give low values 0.982 | locus YBR160W, strain CDC28, hits give low values 0.983 | locus YDL017W, strain CDC7, hits give low values 0.992 | locus YDL028C, strain MPS1, hits give low values 0.981 | locus YDL101C, strain DUN1, hits give low values 0.973 | locus YDL108W, strain KIN28, hits give low values 0.983 | locus YDL132W, strain cdc53, hits give low values 0.988 | locus YDL214C, strain PRR2, hits give low values 0.701 | locus YDR052C, strain DBF4, hits give low values 0.991 | locus YDR054C, strain cdc34, hits give low values 0.986 | locus YDR226W, strain ADK1, hits give low values 0.979 | locus YDR477W, strain SNF1, hits give low values 0.706 | locus YER123W, strain YCK3, hits give low values 0.806 | locus YER133W, strain GLC7, hits give low values 0.765 | locus YFL009W, strain cdc4, hits give low values 0.993 | locus YFL029C, strain CAK1, hits give low values 0.987 | locus YFR003C, strain YPI1, hits give low values 0.989 | locus YFR019W, strain FAB1, hits give low values 0.864 | locus YFR028C, strain CDC14, hits give low values 0.985 | locus YGR040W, strain KSS1, hits give low values 0.739 | locus YGR052W, strain FMP48, hits give low values 0.7 | locus YGR092W, strain DBF2, hits give low values 0.917 | locus YHR079C, strain IRE1, hits give low values 1.07 | locus YHR205W, strain SCH9, hits give low values 0.958 | locus YIL147C, strain SLN1, hits give low values 0.984 | locus YJL095W, strain BCK1, hits give low values 0.863 | locus YJL128C, strain PBS2, hits give low values 0.934 | locus YJR016C, strain ILV3, hits give low values 0.987 | locus YJR066W, strain TOR1 (second series), hits give low values 0.804 | locus YJR066W, strain TOR1, hits give low values 0.502 | locus YKL048C, strain ELM1, hits give low values 0.981 | locus YKL067W, strain YNK1, hits give low values 0.857 | locus YKL101W, strain HSL1, hits give low values 0.945 | locus YKL193C, strain SDS22, hits give low values 0.995 | locus YKL203C, strain TOR2, hits give low values 0.976 | locus YLR133W, strain CKI1, hits give low values 0.953 | locus YLR403W, strain SFP1, hits give low values 0.938 | locus YML070W, strain DAK1, hits give low values 0.866 | locus YMR001C, strain CDC5, hits give low values 0.984 | locus YMR205C, strain PFK2 (second series), hits give low values 0.97 | locus YMR277W, strain FCP1, hits give low values 0.987 | locus YNL006W, strain LST8, hits give low values 0.996 | locus YNL020C, strain ARK1, hits give low values 0.959 | locus YNL161W, strain CBK1, hits give low values 0.986 | locus YNL183C, strain NPR1, hits give low values 0.793 | locus YNL207W, strain RIO2, hits give low values 0.992 | locus YNL222W, strain SSU72, hits give low values 0.99 | locus YNL307C, strain MCK1 (second series), hits give low values 0.969 | locus YOL078W, strain AVO1, hits give low values 0.989 | locus YOL136C, strain PFK27, hits give low values 0.818 | locus YOR061W, strain CKA2, hits give low values 0.946 | locus YOR119C, strain RIO1, hits give low values 0.972 | locus YOR231W, strain MKK1, hits give low values 1.05 | locus YOR329C, strain SCD5, hits give low values 0.999 | locus YPL031C, strain PHO85, hits give low values 0.778 | locus YPL153C, strain RAD53, hits give low values 0.909 | locus YPL204W, strain HRR25, hits give low values 0.899 | locus YPL209C, strain IPL1, hits give low values 0.991 | locus YPR025C, strain CCL1, hits give low values 0.991 | locus YPR106W, strain ISR1, hits give low values 0.986 | locus YPR111W, strain DBF20, hits give low values 0.98 | strain NNK1, hits give low values 0.993 | strain TSCII, hits give low values 0.991
active: locus YHR082C, strain KSP1, hits give low values 0.444 | locus YLR113W, strain HOG1, hits give low values 0.685 | locus YPL256C, strain CLN2, hits give low values 0.234

CCOC(=O)C1=C(C)NC(=S)NC1c1cccc(O)c1 (configuration not stated)
inactive: locus YAL013W, strain DEP1, hits give low values 0.995 | [1] 0.985 | [2] 1 | [3] 1 | [4] 0.989 | locus YGR078C, strain PAC10, hits give low values 1 | locus YNL153C, strain GIM3, hits give low values 0.976 | [5] 0.995 | [6] 0.99 | [7] 0.996 | [8] 0.997 | [9] 0.968 | [10] 0.991 | [11] 1
